pCIP destab: p/CIP protein destabilization | Q05BA5 | F442A p/CIP-EGFP cells, EGFP fluorescence, 16 h | decrease of EGFP signal, % at 10 µM | hit rate 0.01% among 290,000 | AID 1984;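 active = EGFP signal decrease of at least 30% at 10 µM or well 3 SD below plate mean, unless failing retest; inactive = the rest, including hits failing retest or dose response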
Target sequence (Q05BA5 1-1403): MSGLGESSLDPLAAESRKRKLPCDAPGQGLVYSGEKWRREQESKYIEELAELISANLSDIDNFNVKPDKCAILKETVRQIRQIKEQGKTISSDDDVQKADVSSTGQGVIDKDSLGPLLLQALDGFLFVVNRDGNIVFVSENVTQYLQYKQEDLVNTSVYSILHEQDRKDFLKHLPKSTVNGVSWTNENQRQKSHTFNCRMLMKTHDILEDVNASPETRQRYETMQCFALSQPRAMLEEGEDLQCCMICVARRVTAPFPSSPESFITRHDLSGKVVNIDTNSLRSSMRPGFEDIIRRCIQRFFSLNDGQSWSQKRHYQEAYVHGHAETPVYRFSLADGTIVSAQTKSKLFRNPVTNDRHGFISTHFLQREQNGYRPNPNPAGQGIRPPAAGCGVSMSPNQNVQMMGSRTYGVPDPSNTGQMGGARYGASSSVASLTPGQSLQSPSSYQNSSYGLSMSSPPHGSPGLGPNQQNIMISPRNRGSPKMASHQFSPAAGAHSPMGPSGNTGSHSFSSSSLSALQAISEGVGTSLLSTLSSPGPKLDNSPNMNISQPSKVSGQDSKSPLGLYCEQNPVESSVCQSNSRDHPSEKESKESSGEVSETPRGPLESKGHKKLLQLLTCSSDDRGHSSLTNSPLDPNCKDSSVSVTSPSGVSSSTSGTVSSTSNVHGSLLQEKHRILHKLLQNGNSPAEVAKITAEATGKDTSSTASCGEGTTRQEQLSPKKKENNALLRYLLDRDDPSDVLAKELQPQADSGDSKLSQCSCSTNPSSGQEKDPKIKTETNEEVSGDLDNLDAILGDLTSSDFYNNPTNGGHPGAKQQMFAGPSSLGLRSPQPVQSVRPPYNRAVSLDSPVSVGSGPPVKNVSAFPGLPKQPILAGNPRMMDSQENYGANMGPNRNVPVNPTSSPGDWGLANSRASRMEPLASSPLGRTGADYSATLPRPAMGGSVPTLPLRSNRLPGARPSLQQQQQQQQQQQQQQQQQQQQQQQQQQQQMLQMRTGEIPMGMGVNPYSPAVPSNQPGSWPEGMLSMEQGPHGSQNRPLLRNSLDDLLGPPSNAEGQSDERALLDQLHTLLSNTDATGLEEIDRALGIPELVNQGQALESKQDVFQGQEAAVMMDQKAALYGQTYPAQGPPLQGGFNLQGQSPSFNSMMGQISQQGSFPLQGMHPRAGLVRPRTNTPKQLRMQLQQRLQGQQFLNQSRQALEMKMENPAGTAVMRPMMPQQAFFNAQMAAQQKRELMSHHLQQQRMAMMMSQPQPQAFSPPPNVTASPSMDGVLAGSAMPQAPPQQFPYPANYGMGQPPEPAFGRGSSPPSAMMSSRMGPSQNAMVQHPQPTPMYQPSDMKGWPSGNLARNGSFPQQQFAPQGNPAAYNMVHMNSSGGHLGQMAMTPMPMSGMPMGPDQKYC
MIN6 prolif-1: inducers of beta-cell replication in MIN6 cells; MIN6 cells proliferation, ATPlite luminescence, 48 h; cells starved in 0.2% serum; 100% = growth in 10% serum; proliferation, % at 10 µM; hit rate 0.29% among 330,000;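 active = compounds whose signal lies at least 3.5 SD above the mean of all wells on their plate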;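 also: 0% = DMSO-treated cells in low-serum medium and 100% = 10% serum control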
OPRM1-OPRD1 ag: OPRM1-OPRD1 heterodimerization agonism; cells, luminescence; P35372+P41143; AID 504326; activation, % at 9.3 µM; hit rate 0.3% among 340,000; in the data active = activation above about 18%;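 also: 0% = vehicle-treated cells and 100% = reference agonist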
OPRM1-OPRD1 inv: mu-delta opioid heterodimer inverse agonism. P35372+P41143. AID 504357. hit rate 0.21% among 340,000. inhibition, % at 9.3 µM. cell-based MOR-DOR heterodimer luminescence; in the data active = inhibition above about 22%, passing the limit was not always enough;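 also: 0% = cells with DMSO and 100% = wells without cells with DMSO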
HTR5A inv ctr: counter-screen for OPRM1-OPRD1 inverse agonists: human HTR5A inverse agonism. HTR5A cell line, luminescence. inhibition, % at 9.3 µM. hit rate 0.083% among 340,000. AID 504634; in the data active = inhibition mostly above about 23%, no sharp cut-off; inactive = mostly below about 18%;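 also: 0% = cells with DMSO and 100% = no-cell wells with DMSO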
HTR5A ag: activates human HTR5A in OPRM1-OPRD1 agonist counter-screen | P47898 | HTR5A agonist assay, luminescence, cell-based | activation, % at 9.3 µM | hit rate 0.61% among 340,000 | AID 504692; in the data active = activation mostly above about 9.5%, no sharp cut-off; inactive = mostly below about 7.6%;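 also: 0% = cells with vehicle only and 100% = reference agonist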
MIN6 prolif-2: MIN6 beta-cell replication induction, confirmed. proliferation increase, % at 50 µM. MIN6 beta-cell proliferation, ATPlite luminescence, 48 h; cells kept in 0.2% serum; scaled between 0.2% and 10% serum. 920 tested, under 10 active. shares compounds with MIN6 prolif-1. AID 463095;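 active = proliferation increase above 40% at any of the four tested concentrations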
The depositor's hits bear a star; i = inactive; nt = no result shown. Rows were chosen to be rich in hits. Some 1.4% of all compounds tested hit in one or more screens of this group.

SMILES | pCIP destab | MIN6 prolif-1 | OPRM1-OPRD1 ag | OPRM1-OPRD1 inv | HTR5A inv ctr | HTR5A ag | MIN6 prolif-2
CCC(Oc1ccccc1)C(=O)Nc1ccccc1OC (stereo unspecified) | -1.3 | -1.6 | 2.1 | -12.2 | -10.4 | 1.9 | nt
O=C(COC(=O)c1cccc(Br)c1)NCC1CCCO1 (stereo unspecified) | nt | -1.5 | -1.0 | 5.2 | -18.6 | 4.8 | nt
CCN(CC)S(=O)(=O)c1cc(OC)c(Cl)cc1OC | -12.2 | 7.8* | -1.0 | 5.5 | 3.6 | -1.4 | -1.4
CCN(CC)C(=O)[C@]1(c2ccccc2)C[C@@H]1CN | 0.4 | 12.2* | nt | nt | nt | nt | 0.7
O=C(N/N=C/c1ccncc1)c1nc(-c2ccccc2)n2c1CCCCC2 | 1.0 | 8.3* | 0.1 | -0.8 | -3.6 | -3.6 | 1.9
C/C(=N\NC(=S)NCc1ccccc1)c1ccc(Br)cc1 | -0.9 | -6.2 | 4.7 | -22.1 | -2.2 | 0.9 | nt
COc1nc(N(C)C)nc(N(C#N)S(=O)(=O)c2ccc(C)cc2)n1 | -85.3 | 5.8* | -0.2 | 1.1 | -8.7 | 2.3 | 0.9
O=C(NNC(=S)Nc1ccccc1)NNC(=S)Nc1ccccc1 | -9.7 | -3.2 | -1.8 | 10.4 | 15.9 | -5.6 | nt
CCCn1c(SCC(=O)c2c(C)[nH]c(C)c2C(=O)OCC)nc2ccccc21 | -5.2 | 6.8* | -0.7 | 3.3 | 11.8 | 1.5 | -3.8
CCN(CC)CCP(=O)(c1ccccc1)c1ccccc1 | -0.7 | 4.6* | -1.4 | 8.0 | -6.1 | 3.5 | -3.2
Cc1ccc(CNc2oc(-c3ccco3)nc2C#N)cc1 | 8.0 | 0.0* | 4.0 | -21.4 | -6.2 | 0.6 | -5.8
CC(C)OP(=O)(c1ccc(N(C)C)cc1)C(O)c1ccncc1 (stereo unspecified) | -0.2 | 0.1 | -0.7 | 3.5 | -1.4 | -2.3 | nt
O=C(CCCCCCCC(=O)N1CCCC1)N1CCCC1 | nt | nt | -0.8 | 3.9 | -8.3 | 2.1 | nt
COc1cccc(NC(=O)CN(C)C(=O)CSc2nc(C)cc(C)n2)c1 | nt | -1.0 | -0.1 | 0.4 | -3.4 | -1.8 | nt
Cc1ccccc1-n1nnnc1SCC(=O)NC1CC1 | nt | 0.1 | -2.6 | 13.5 | 11.0 | -2.8 | nt
Cc1ccc(N2C(=S)NC3c4cc(Cl)ccc4OC2(C)C3C(=O)N(C)C)cc1 (stereo unspecified) | 9.1 | 10.2* | -1.8 | 8.4 | 4.0 | -1.5 | nt
O=CN(Cc1nc2ccccc2[nH]1)c1ccc(C(=O)O)cc1 | nt | nt | -2.1 | 11.0 | -3.3 | 0.8 | nt
CSc1ccc(C2Nc3cccc4cccc(c34)N2)cc1 | -14.3 | -4.2 | 2.5 | -11.9 | 1.4 | -0.4 | nt
Cc1cc2nc(C)c(=O)n(C)c2cc1C | 5.2 | 7.3* | -1.7 | 8.8 | -10.1 | 4.0 | 2.1
Cn1ncc2c(O/N=C(\N)c3ccc(C(C)(C)C)cc3)ncnc21 | -9.4 | -3.9 | 181.7* | i | -166.3 | 68.3* | nt
O=C1CC/C=C\C[C@@H](CC(=O)N(CCO)Cc2ccccc2)C(=O)N[C@H](Cc2c[nH]c3ccccc23)CO1 | nt | -2.8 | 0.1 | -0.7 | 5.6 | 2.9 | nt
CC1(c2ccc3c(c2)OCO3)NC(=O)N(CC(=O)Nc2ccccc2[N+](=O)[O-])C1=O (stereo unspecified) | nt | 14.0* | 1.8 | -9.7 | 9.9 | -4.0 | -0.4
O=C(COC(=O)Cc1ccsc1)Nc1ccc(Br)cc1F | nt | 1.4 | -0.2 | 0.8 | -12.2 | 5.0 | nt
CCOC(=O)CSc1nc2ccccc2c(=O)n1C1CCCC1 | -3.1 | 5.3* | 2.1 | -10.4 | 35.8 | -1.1 | -6.5
Cn1cnc([N+](=O)[O-])c1S(=O)(=O)Nc1ccccc1 | nt | nt | -3.2 | 17.0 | -1.3 | 0.3 | nt
SMILES | pCIP destab | MIN6 prolif-1 | OPRM1-OPRD1 ag | OPRM1-OPRD1 inv | HTR5A inv ctr | HTR5A ag | MIN6 prolif-2
O=C(NCCN1CCOCC1)c1cc2ccccc2[nH]1 | -3.0 | 8.2* | -3.4 | 18.2 | 18.6 | -6.6 | -0.5
CN(Cc1ccccc1)C(=O)C1CCN(S(=O)(=O)c2cc([N+](=O)[O-])ccc2Cl)CC1 | -4.3 | 2.4 | 12.8 | -63.1 | -32.1 | 13.4* | nt
CC(C)(C)NC(=O)C12CC3CC(CC(Cl)(C3)C1)C2 | -5.6 | 8.0* | -1.1 | 6.0 | 7.2 | -1.2 | -1.8
O=C(C#Cc1ccccc1)Nc1cccc(F)c1 | -10.9 | -4.4 | 1.5 | -7.0 | -2.3 | 0.6 | nt
O=C(NCCc1c[nH]c2ccccc12)c1cccc(S(=O)(=O)Nc2ccccc2Cl)c1 | -15.6 | 0.0 | -1.6 | 7.9 | 1.6 | -0.4 | nt
CCOC(=O)C1CCN(C(=O)CC(NS(=O)(=O)c2ccc(OC)cc2)C(C)C)CC1 (stereo unspecified) | -3.7 | 6.2* | -2.0 | 9.4 | -0.9 | -1.1 | 2.4
NC(=O)c1ccc(=O)n(Cc2ccc(Cl)cc2Cl)c1 | -9.1 | -3.7 | -0.3 | 1.7 | 6.8 | -1.8 | nt
COc1ccc(NC(=O)c2sc(NC(=O)COc3ccccc3)nc2C)cc1 | -18.4 | -2.3 | -1.3 | 7.5 | -36.6 | -0.2 | nt
CCN(Cc1ccccc1)S(=O)(=O)c1ccc(S(=O)(=O)N(Cc2cccc(OC)c2)CC2CCCO2)cc1 (stereo unspecified) | 8.2 | -0.8 | 0.7 | -3.7 | -5.7 | 1.6 | nt
O=C(C[C@@H]1C/C=C\CCCC(=O)OC[C@@H]2CCCN2C1=O)N[C@@H](CO)Cc1ccccc1 | nt | -0.6 | -0.4 | 2.5 | -17.1 | -2.2 | nt
O=C(O)Cc1cn(Cc2ccc(F)cc2)c2ccccc12 | -5.3 | 7.4* | -3.4 | 16.9 | 14.8 | -3.2 | -2.9
CC[C@]12c3[nH]c4ccccc4c3CCN1C(=O)C(CC(=O)NCCCN(C)C)C[C@@H]2C(=O)N1CCN(C(=O)c2ccco2)CC1 (stereo partly specified) | nt | 0.5 | -1.6 | 7.3 | -3.8 | 1.0 | nt
CCS(=O)(=O)c1ccc(Sc2nncn2C)c([N+](=O)[O-])c1 | -2.7 | 7.7* | 5.6 | -29.5 | -5.8 | 2.1 | -6.1
CSc1nc(N)nc2c1ncn2C1OC(CO)CC1O (stereo unspecified) | nt | nt | -2.0 | 9.8 | 8.4 | -2.2 | nt
COc1cc(NC(=O)c2ccccc2)c(OC)cc1NC(=O)Cc1ccc(C)cc1 | -10.7 | -3.3 | 3.5 | -16.4 | -35.4 | 9.6* | nt
CCN(CC)c1ccc(NC(=O)Nc2cccc(C(C)=O)c2)cc1 | -6.7 | -4.7 | 0.9 | -3.9 | -33.9 | 13.0* | nt
Fc1ccccc1Cc1noc(CN2CCC(OCc3cccnc3)CC2)n1 | -8.3 | 7.7* | nt | nt | nt | nt | -3.0
CCOc1cc(C)c(S(=O)(=O)Nc2ccc(Cl)cn2)cc1C | -5.1 | -0.7 | 0.7 | -3.6 | -3.3 | 14.0* | nt
O=C(Cc1cccc(NC(=O)C2CCCN(C(=O)C3CCCCC3)C2)c1)Nc1cccc(C(=O)N2CCCCC2)c1 (stereo unspecified) | nt | nt | -1.6 | 7.7 | -2.3 | 0.7 | nt
COc1cc(Cl)c(C)cc1NC(=O)CNC(C)c1ccccc1OC (stereo unspecified) | -27.9 | -4.1 | -0.5 | 2.9 | 8.7 | 10.3* | nt
COc1ccc(CNc2cc(C)ccc2C)c(OC)c1OC | -12.8 | 9.2* | 1.4 | -7.7 | -22.4 | -0.3 | -4.4
